This note sets out measurements from PubChem BioAssay.

Structures are written as SMILES. This is one part of the list. Calls of active or inactive are those of the source. Unless noted, no stated cut-off is given here; in the data, active means activity above about 50%; inactive means the rest.

Chain of Tumor necrosis factor receptor superfamily member 10B (Homo sapiens) (O14763 whole entry, looked up): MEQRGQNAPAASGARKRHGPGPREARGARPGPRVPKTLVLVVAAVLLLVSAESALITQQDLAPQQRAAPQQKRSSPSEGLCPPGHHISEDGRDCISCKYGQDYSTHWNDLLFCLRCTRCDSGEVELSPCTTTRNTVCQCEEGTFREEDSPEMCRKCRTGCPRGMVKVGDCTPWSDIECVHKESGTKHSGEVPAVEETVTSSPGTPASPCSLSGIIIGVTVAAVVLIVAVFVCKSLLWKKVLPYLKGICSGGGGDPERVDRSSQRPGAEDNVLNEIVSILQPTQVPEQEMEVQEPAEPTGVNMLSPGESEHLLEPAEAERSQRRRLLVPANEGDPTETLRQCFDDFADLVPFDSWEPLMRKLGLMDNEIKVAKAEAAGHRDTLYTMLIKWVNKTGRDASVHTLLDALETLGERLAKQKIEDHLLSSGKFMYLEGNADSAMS

Tested on in one test: not listed separately
The test is described as follows: HIF-1a luciferase reporter signal reduction – MiaPaCa-2 cells, single concentration, counter-screen for HIF-2a inhibitor project, confirmation (AID 651589;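 active means mean inhibition of the reporter signal across four replicates at the single tested dose of 50% or more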). Particulars: MiaPaCa-2 HIF-1a luciferase reporter, desferoxamine, overnight; at 18.8 µM; stronger effect = higher value. (A reporter such as luciferase makes a cellular process visible.)
One may read the inhibition as the relative decrease from the control value, in per cent. As to `COCC(C)n1c(C)cc(C(=O)COc2ccc(C)nc2[N+](=O)[O-])c1C` (configuration not stated), the inhibition was 41.4% (inactive).

For the compound `Cc1cc(Cl)c(S(=O)(=O)Nc2ccc3c(c2)OCCO3)cc1OCC(N)=O`, the inhibition was 52.6% (active).

Take `CN(C)CCNC(=O)c1cccc(-c2cnc3c(NC=O)cc(-c4cccc(C(F)(F)F)c4)cn23)c1`: the inhibition is 106% (active).

For the compound `CCN1CCC(O)(/C=C/c2ccc(C)cc2)C(C(=O)/C=C/c2ccc(C)cc2)C1` (configuration not stated), the inhibition is 105% (active).

On to `O=C(CN1CCN(C2CCS(=O)(=O)C2)CC1)N1N=C(c2ccc(Cl)cc2)CC1c1ccco1` (configuration not stated), for which the inhibition was 74.8% (active).

Regarding `O=C(CCl)N(Cc1cccc([N+](=O)[O-])c1)c1cccc(Cl)c1`, the inhibition was 107% (active).

In the case of `O=C1C=C(c2ccc(Cl)cc2)C(=O)N1Nc1ccccc1`, the inhibition is 41% (inactive).

Consider `Cc1c(CCC(=O)O)c(=O)oc2cc3occ(-c4ccccc4)c3cc12`, for which the inhibition is 50.7% (active).

For `COc1ccc(CC(N)c2csc(NC(=O)Nc3ccc(C(C)C)cc3)n2)cc1` (configuration not stated), the inhibition is 101% (active).

Turning to `CC(C)(C)c1cc(C(=O)N/N=C/c2ccc([N+](=O)[O-])s2)n[nH]1`, the inhibition was 98.4% (active).

`Cc1nnnn1/C(=C\c1ccccc1)C(=O)OCC(=O)N1CC2(C)CC1CC(C)(C)C2` (configuration not stated): the inhibition was 67.3% (active).

For `Cc1cc(-c2n[nH]c(=S)n2/N=C/C(Br)=C/c2ccccc2)n[nH]1`, the inhibition was 105% (active).

As to `Cc1ccc(NC(=S)NC(NC(=O)Cc2cccc3ccccc23)C(Cl)(Cl)Cl)cc1` (configuration not stated), the inhibition was 98.7% (active).

As to `Cc1cccc(C(=O)Nc2ccc(CC(=O)O)cc2)c1`, the inhibition is 44.8% (inactive).

Regarding `COC(=O)CCNc1ccc2c(c1)OCCO2`, the inhibition is 56.6% (active).

With `Cc1coc2c(O)cc3c(c12)OC1(N2CCCCC2)C(=O)NCCCC31` (configuration not stated), the inhibition was 107% (active).

Another test addresses Tumor necrosis factor receptor superfamily member 10B (Homo sapiens) (UniProt O14763). As to the kind of experiment: viability loss of caspase-8 NB7 cells with TRAIL – with/without TRAIL, luminescence panel, confirmation (AID 651596). The conditions noted are these: NB7 neuroblastoma + caspase-8, TRAIL sensitization, NB7 Caspase-8, with TRAIL, mean of runs, at 10 µM, stronger effect = higher value.
Consider `CN(C)CCNC(=O)c1cccc(-c2cnc3c(NC=O)cc(-c4cccc(C(F)(F)F)c4)cn23)c1`, for which the activity turned out to be 46.6%.

Regarding `COc1cccc2c1C(CO)N1C(C#N)C3CC(C(=O)O)C(C1C2)N3C` (configuration not stated), the activity was determined as 59.9%.

As for `O=C(CCl)N(Cc1cccc([N+](=O)[O-])c1)c1cccc(Cl)c1`, the activity was found to be 99.1%.

On to `O=C(c1ccncc1)N(Cc1cc2ccccc2[nH]c1=O)C1CCCCC1`, for which the activity worked out at 72.5%.

For the compound `COc1ccc(C(=O)Nc2ccccc2C(N)=O)cc1`, the activity is 56.5%.

As for `CN(C)CCCN(C(=O)c1ccc(S(=O)(=O)N(C)C2CCCCC2)cc1)c1nc2ccc(Br)cc2s1`, the activity is 46.2%.

For the compound `Cc1cccc(NC(=O)c2onc3c2CCCC3)n1`, the activity came out at 85.6%.

As for `O=C(Nc1ccc(N2CCOCC2)c(F)c1)c1cccs1`, the activity was found to be 48.5%.

In the case of `O=[N+]([O-])c1ccc(-c2nc(C(Cl)Cl)c3ccccc3n2)cc1`, the activity was determined as 56.8%.

Consider `COc1ccc(CC(N)c2csc(NC(=O)Nc3ccc(C(C)C)cc3)n2)cc1` (configuration not stated), for which the activity is 82.5%.

For the compound `C#Cc1ccc(NC(=O)C2(C)CCN2C(=O)c2ccccc2CCc2ccccc2)cc1` (configuration not stated), the activity came out at 91.2%.

As for `NNc1nc(-c2ccccc2)nc2sc3c(c12)CCCC3`, the activity turned out to be 57.2%.

Regarding `O=C(CN1C(=O)c2ccccc2S1(=O)=O)c1ccc(Cl)cc1Cl`, the activity was determined as 64.3%.

As for `Fc1cccc(/C=N/Nc2nncc3ccccc23)c1`, the activity worked out at 79.5%.

As to `CCC(C(=O)O/N=C(\N)c1ccc(C)cc1)c1ccccc1` (configuration not stated), the activity was found to be 65.2%.

Take `CN(C)c1cccc(/C=C(\C#N)c2ccccc2)c1`: the activity came to 28.8%.

For the compound `S=c1[nH]ncn1/N=C/c1ccc(N2CCOCC2)cc1`, the activity came out at 62%.

On to `Cn1c(-c2ccccc2)c(C(=O)CCl)c2ccccc21`, for which the activity came to 99.2%.

For the compound `Cc1nc(SCCC(=O)O)c2cc(-c3ccccc3)sc2n1`, the activity worked out at 59%.

`CN(C)c1ccc(/C=N/NC(=O)c2ccco2)cc1`: the activity was 50.2%.

For the compound `CC(/C=N/NC(=O)c1cccs1)=C\c1ccccc1`, the activity was found to be 61.9%.

For the compound `O=C(Nc1ccc(N2CCN(C(=O)c3ccccc3)CC2)cc1)c1ccc([N+](=O)[O-])o1`, the activity came to 89%.

Consider `CC(C)(C)OC(=O)NCCCCCNC(=O)c1[nH]cnc1C(=O)Nc1cc(Br)ccc1F`, for which the activity is 78.2%.

Take `N=c1n(CC(=O)c2ccc(Br)s2)c2ccccc2n1Cc1ccccc1`: the activity came out at 20.9%.

For the compound `Nc1nc(N)c2c(ccc3nccc32)[nH]1`, the activity was determined as 73.3%.

In the case of `COc1ccccc1C=NN=C(NN=Cc1ccccc1OC)NN=Cc1ccccc1OC`, the activity is 78%.

Turning to `O=C(NNC(=O)c1cc(OCC(F)(F)F)ccc1OCC(F)(F)F)c1cccc(C(F)(F)F)c1`, the activity was 50.6%.

Tested on in a further test: not listed separately
The test is described as above. Particulars: NB7 neuroblastoma + caspase-8, without TRAIL, NB7 Caspase-8, without TRAIL, mean of runs, at 10 µM.
Regarding `CN(C)CCNC(=O)c1cccc(-c2cnc3c(NC=O)cc(-c4cccc(C(F)(F)F)c4)cn23)c1`, the activity was determined as 90.8%.

In the case of `COc1cccc2c1C(CO)N1C(C#N)C3CC(C(=O)O)C(C1C2)N3C` (configuration not stated), the activity came to 83.8%.

In the case of `O=C(CCl)N(Cc1cccc([N+](=O)[O-])c1)c1cccc(Cl)c1`, the activity was determined as 99.6%.

In the case of `O=C(c1ccncc1)N(Cc1cc2ccccc2[nH]c1=O)C1CCCCC1`, the activity was found to be 78.4%.

In the case of `COc1ccc(C(=O)Nc2ccccc2C(N)=O)cc1`, the activity amounted to 56.2%.

With `CN(C)CCCN(C(=O)c1ccc(S(=O)(=O)N(C)C2CCCCC2)cc1)c1nc2ccc(Br)cc2s1`, the activity stood at 45%.

As for `Cc1cccc(NC(=O)c2onc3c2CCCC3)n1`, the activity turned out to be 89.4%.

Consider `O=C(Nc1ccc(N2CCOCC2)c(F)c1)c1cccs1`, for which the activity is 63.3%.

As for `O=[N+]([O-])c1ccc(-c2nc(C(Cl)Cl)c3ccccc3n2)cc1`, the activity came out at 96.3%.

Turning to `COc1ccc(CC(N)c2csc(NC(=O)Nc3ccc(C(C)C)cc3)n2)cc1` (configuration not stated), the activity is 97.2%.

Regarding `C#Cc1ccc(NC(=O)C2(C)CCN2C(=O)c2ccccc2CCc2ccccc2)cc1` (configuration not stated), the activity was determined as 95.9%.

On to `NNc1nc(-c2ccccc2)nc2sc3c(c12)CCCC3`, for which the activity stood at 54.4%.

As for `Fc1cccc(/C=N/Nc2nncc3ccccc23)c1`, the activity stood at 78.8%.

In the case of `CCC(C(=O)O/N=C(\N)c1ccc(C)cc1)c1ccccc1` (configuration not stated), the activity is 77.5%.

On to `CN(C)c1cccc(/C=C(\C#N)c2ccccc2)c1`, for which the activity was determined as 40.8%.

In the case of `S=c1[nH]ncn1/N=C/c1ccc(N2CCOCC2)cc1`, the activity worked out at 59.8%.

In the case of `Cn1c(-c2ccccc2)c(C(=O)CCl)c2ccccc21`, the activity is 99.2%.

Regarding `CN(C)c1ccc(/C=N/NC(=O)c2ccco2)cc1`, the activity came to 31.4%.

As to `O=C(Nc1ccc(N2CCN(C(=O)c3ccccc3)CC2)cc1)c1ccc([N+](=O)[O-])o1`, the activity came out at 99.3%.

In the case of `CC(C)(C)OC(=O)NCCCCCNC(=O)c1[nH]cnc1C(=O)Nc1cc(Br)ccc1F`, the activity was found to be 63.6%.

Turning to `N=c1n(CC(=O)c2ccc(Br)s2)c2ccccc2n1Cc1ccccc1`, the activity was 20.6%.

For the compound `Nc1nc(N)c2c(ccc3nccc32)[nH]1`, the activity was 78.7%.

Turning to `COc1ccccc1C=NN=C(NN=Cc1ccccc1OC)NN=Cc1ccccc1OC`, the activity was found to be 65.6%.

For `O=C(NNC(=O)c1cc(OCC(F)(F)F)ccc1OCC(F)(F)F)c1cccc(C(F)(F)F)c1`, the activity came out at 44.2%.
